High-throughput results (PubChem)
Nrf2 ARE act: Nrf2 pathway activation; AID 624171; Potency, µM (doses to about 46.1 µM), without a hit: at the highest dose activation, usual class: activators; 410,000 compounds, 0.31% hits; AREc32 ARE-luciferase reporter (MCF7-derived line), luminescence, 24 h; further: potency means the concentration at half of the fitted maximal effect; % of control where 0% means no effect; nearly all actives have a fitted effect of over 65% in size
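ARE-driven firefly luciferase activity in AREc32 cells measured after a 24 hr compound exposure at 37 deg C, using Steady-Glo reagent and a 30 min room-temperature hold.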
GRP78 ERSR act: inducers of ER stress response in human glioma cells. U87-MG GRP78 promoter luciferase reporter, 16 h. Potency, µM, without a hit: at the top dose activation, usual class: activators. 420,000 compounds, 0.02% hits; further: potency means the concentration at half of the fitted maximal effect; series mostly up to about 76 µM; % of control where 0% means no effect; nearly all actives have a fitted effect of over 35% in size
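Stably transfected U87-MG glioma cells carrying a GRP78-based luciferase sensor; 16 h compound incubation. Luminescence end-point read 10 min after Bright-Glo addition at room temperature.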
DRD3 agonist: agonists of human D3 dopamine receptor; P35462; D3R DiscoveRx beta-arrestin cells, luminescence, 90 min; max activation, %; 410,000 compounds, 0.58% hits; AID 652048; in the data active means max activation above about 30%; further: 0% is about no effect
Target sequence (P35462 whole entry, looked up): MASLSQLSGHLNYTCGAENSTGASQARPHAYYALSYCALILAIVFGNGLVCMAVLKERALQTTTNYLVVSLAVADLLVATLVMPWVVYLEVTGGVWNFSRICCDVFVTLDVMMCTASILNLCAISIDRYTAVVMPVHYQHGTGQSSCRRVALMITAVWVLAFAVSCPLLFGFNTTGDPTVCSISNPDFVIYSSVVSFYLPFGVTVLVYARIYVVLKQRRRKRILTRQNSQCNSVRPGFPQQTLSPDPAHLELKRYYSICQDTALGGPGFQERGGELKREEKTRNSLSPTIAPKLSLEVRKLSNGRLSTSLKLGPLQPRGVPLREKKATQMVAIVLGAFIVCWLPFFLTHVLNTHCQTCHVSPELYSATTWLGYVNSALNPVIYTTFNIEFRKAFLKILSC
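Cells at 1500/well, incubated overnight, then treated with pinned compounds (dopamine as control) for 90 min at 37 degrees C. DiscoveRx reagent added for 30 - 60 minutes at room temperature; luminescence read.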
DRD3 antagonist: antagonists of human D3 dopamine receptor. 360,000 compounds, 2.5% hits. P35462. max response, negative = inhibition, %. D3R cells, DiscoveRx beta-arrestin luminescence, antagonist mode; stronger effect = lower value; in the data active means max response below about -50%; inconclusive means no clear call, values can overlap the other calls; further: on the % scale 0 is the no-effect control and ±100 the full control effect
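Cells plated overnight at 1500 cells/well, then exposed to library compounds with dopamine controls for 90 minutes at 37 degrees C. DiscoveRx reagent added for 30–60 minutes at room temperature; luminescence read, quantitative HTS format.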
Active calls of the source: *; u = inconclusive; x = not tested or not shown; ! = not confirmed by another sample. An excerpt weighted towards active compounds, which were near 3% of everything screened. Unless noted, the call rests on the fitted dose curve; in most records, active means well fitted curve in the direction sought with a large enough effect; inconclusive means small, poorly fitted or top-dose-only effect, or another doubt; inactive means no such curve, though single readings can be large; an effect the other way counts as inactive or inconclusive.

SMILES	Nrf2 ARE act	GRP78 ERSR act	DRD3 agonist	DRD3 antagonist
O=C(CSc1nccn1-c1ncc(C(F)(F)F)cc1Cl)c1ccc(Cl)cc1	4%	4%	1	-107*
CC(C)NC(=O)NC(=O)COC(=O)c1c2c(nc3ccccc13)CCC2	-1%	-9%	36*	83
Cc1cccc(C)c1-n1nnnc1C(c1ccnc2ccccc12)N1CCCC1 (configuration not stated)	3%	x	-10	-56*
Clc1ccccc1OCCCCN1CCCC1	0%	4%	-29	-85*
O=C(C[N+]1(CCO)CCOCC1)c1cccc2ccccc12	x	-4%	x	x
CCC(=O)CC	x	-5%	x	x
COc1cc2c(cc1OC)C1Cc3ccc(OC)c(OC)c3CN1CC2 (configuration not stated)	0%	-7%	-14	u
NCC(=O)c1c[nH]c2ccccc12	x	-2%	x	x
CC/C(=C(\c1ccccc1)c1ccc(OCCN(C)C)cc1)c1ccccc1	1%	-5%	-56	-73*!
Cc1ccccc1C(=O)NCC(=O)NNC(=O)CCN1CCN(c2ccccc2)CC1	0%	-1%	32*	-3
COc1ncccc1C(=O)N1CCC(n2nccc2NC(=O)CC(C)C)CC1	0%	0%	-11	-52*
OC(C#CCN1CCCC1)(c1ccccc1)c1cccnc1 (configuration not stated)	2%	-3%	-16	2
c1ccc2c(-c3nc(-c4ccncc4)no3)cccc2c1	25%	4%	-1	5
COc1cccc(C2=CC(=O)C[C@H](c3ccc(F)cc3)C2)c1	0%	-4%	-44	u
O=C(c1cccnc1)N1CCN(CCCc2ccccc2)CC1	0%	-2%	52*	5
CCN1CCN(/C=N/c2nc3c(s2)CCCC3)CC1	-2%	-12%	0	-75*
COc1ccc(NC(=O)COC(=O)c2cc(=O)c3ccccc3o2)cc1OC	13µM*	-3%	-11	31
COc1cc(-c2ccc3c(=O)c4ccccc4sc3c2)cc(OC)c1OC	u	-2%	60*	101
COc1ccc(C(C#N)=C2C=CC(=NO)C(C)=C2Cl)cc1	u	-4%	-16	0
Cc1cc(-c2nnc3n2N=C(C(C)(C)C)CS3)n[nH]1	-1%	-1%	-7	-52*
COC(=O)C/C=C\[C@@H](C)[C@@H](/C=N\O[C@@H](C)c1cn([C@H](CO)Cc2ccccc2)nn1)NS(=O)(=O)c1ccc(C)cc1	x	-4%	x	x
CCCCCCCCCCCC(=O)OC[C@@H](O)C1OC[C@H](O)[C@H]1O (some centres not stated)	x	x	2	x
COc1ccccc1C(=O)Oc1ccc2c(c1)O/C(=C\c1ccncc1)C2=O	u	-1%	-8	-30
COc1ccc(/C=C/c2ccc3ccccc3n2)cc1OC	x	-10%	x	x
COc1cccc2cc(C(C)N(CCCN3CCOCC3)C(=S)Nc3c(C)cccc3C)oc12 (configuration not stated)	3%	-5%	-12	-22
SMILES	Nrf2 ARE act	GRP78 ERSR act	DRD3 agonist	DRD3 antagonist
COC(=O)C1CCN(Cc2ccc3c(c2)CN(C(=O)c2cc(C4CC4)on2)CCO3)CC1	x	0%	x	x
CC(C)c1ccc(Nc2nc(N3CCOCC3)nc(N3CCOCC3)n2)cc1	0%	-5%	-10	-74*
CCOc1ccccc1NC(=O)C(=O)/C=C(\O)c1cc(OC)ccc1OC	5%	-8%	1	-53*
COc1ccc(CCNC(=O)c2cc(-c3cccs3)on2)cc1OC	10%	3%	36*	14
COc1ccc([C@H]2CC(=O)C=C(c3ccc(OC(F)(F)F)cc3)C2)cc1	6%	1%	-14	u
Cc1ccccc1Cc1nc2cccnc2n1C1CCN(C(=O)CC2NC(=O)c3ccccc32)CC1 (configuration not stated)	x	-6%	x	x
COc1ccccc1/C=C/CN1CCN(c2ccccc2)CC1	2%	1%	19	-64*
CC1(C(=O)OCC(=O)Nc2cccc(S(=O)(=O)NC3=NCCCCC3)c2)CC1(Cl)Cl (configuration not stated)	0%	-2%	45*	1
O=C(CCN1Cc2ccccc2OC(c2ccccc2F)C1)N1CCC(N2CCCC(O)C2)CC1 (configuration not stated)	x	-1%	x	x
CCCN(c1ccc(C(C)C)cc1)S(=O)(=O)c1ccc2c(c1)oc(=O)n2CC(=O)OCC	6%	20µM*	-1	x
OC(c1ccccc1)(c1ccccc1)C1CCN(CCCOc2ccc3c(c2)CCCC3)CC1	-3%	x	5	-17
O=C(c1ccc(S(=O)(=O)Cc2cc(F)ccc2F)c([N+](=O)[O-])c1)N1CCOCC1	13µM*	16%	4	-11
CC(=O)Nc1ccc(Oc2sc(C(=O)c3ccccc3)c(N)c2C#N)cc1	8.9µM*	-4%	0	-3
CC[C@H](C)[C@H](NC(=O)[C@H](Cc1ccccc1)NC(=O)[C@H](C)NC(=O)[C@H](CC(=O)O)NC(=O)[C@H](CCCCN)NC(=O)[C@H](CO)NC(=O)[C@@H]1CCCN1C(=O)[C@@H]1CCC(=O)N1)C(=O)NCC(=O)N[C@@H](CC(C)C)C(=O)N[C@@H](CCSC)C(N)=O	x	-3%	11	x
Cc1cc(-c2n[nH]c(=S)n2/N=C/C=C/c2ccco2)n[nH]1	3%	-5%	-11	-16
Cc1cc(C)n(-c2ccc(C(=O)NCC3Cc4cc(-c5cnccn5)ccc4O3)cc2)n1 (configuration not stated)	x	-2%	x	x
CC(=O)NCC(=O)NCC1Cc2cc(C)cc(-c3ccccn3)c2O1 (configuration not stated)	x	-1%	x	x
N#Cc1ccc(/C=C2/C=Cc3ccccc32)cc1	x	-4%	x	x
O=C1C(Nc2ccc(O)cc2)=C/C(=N/S(=O)(=O)c2cccs2)c2ccccc21	-3%	-14%	-31	-85*
CCCC(c1nnnn1Cc1ccco1)N1CCN(c2ccccc2)CC1 (configuration not stated)	3%	-8%	7	0
CN(CCOC(=O)c1ccc2c(c1)OCCO2)Cc1ccccc1	0%	2%	0	-79*
N#Cc1nc(N2CCCCC2)nc(N2CCCCC2)n1	x	-3%	x	x
CNc1cc[n+](C)c2ccccc12	x	-1%	x	x
COc1ccc(C(=O)C[n+]2ccccc2Cl)cc1	x	2%	x	x
CN(CCO)c1cc(NCCCN2CCC(Cc3ccccc3)CC2)c2nonc2c1[N+](=O)[O-]	2%	-6%	-12	-75*
SMILES	Nrf2 ARE act	GRP78 ERSR act	DRD3 agonist	DRD3 antagonist
CC(C)(C)n1nnnc1C(c1ccccc1OC(F)(F)F)N1CCN(C/C=C/c2ccccc2)CC1 (configuration not stated)	0%	-3%	-17	-24
Cc1nn(Cc2ccc([N+](=O)[O-])cc2)c(=O)n1-c1ccc(F)cc1	0%	-3%	12	-7
COc1cc2c(cc1OC)[C@@H]1Cc3ccc(OC)c(OC)c3CN1CC2	0%	-3%	-34	-99*
CN(C)CCCC(C)(O)C(Cc1ccccc1)c1ccccc1 (configuration not stated)	0%	1%	-18	-58*
CCOc1cc2[nH]c(=S)n(CCCN3CCOCC3)c(=O)c2cc1OCC	0%	-1%	-55	-71*
CSc1ncnc2c1ncn2CCCN1CCN(Cc2cccc3ccccc23)CC1	6%	-1%	-14	-60*
Cc1ccc(S(=O)(=O)Nc2ccc3c(c2)nc(CCN2CCCC2)n3C)cc1	u	-7%	-14	-57*
